rCAG RNA binder = r(CAG) repeat RNA binding; TO-PRO-1 dye displacement fluorescence; inhibition, % at 3 µM; 370,000 compounds, 1.3% hits;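 active = inhibition above the plate cutoff, the mean of all test compounds on that plate plus 3 SD, cut at about 35% in these data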;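 also: 0% = DMSO alone and 100% = 100 µM mitoxantrone as full dye displacement; higher means more dye released from RNA so lower well fluorescence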
DSG3 Ab inh = human desmoglein-3 autoantibody binding inhibition; P32926; DSG3-coupled beads, scFv-anti-DSG3-GFP binding, flow cytometry; hits give low values; binding (percent of control), % at 10 µM; 310,000 compounds, 0.48% hits; AID 588358;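 active = binding more than 3 SD below its plate's average and above zero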;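 also: hits lower antibody fragment binding to DSG3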
proKLK7 act = activators of human kallikrein-7 zymogen | P49862 | purified proKLK7, EDANS-DABCYL substrate fluorescence; 100% is mature enzyme control, 0% vehicle | activation, % at 7 µM | 370,000 compounds, 0.9% hits | AID 652039;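 active = activation above the mean of all tested compounds plus 3 SD, computed per campaign excluding outliers beyond control limits, cut at about 13% in these data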
ADAM10 inh = inhibits human ADAM10; AID 720582; O14672; 370,000 compounds, 0.62% hits; recombinant ADAM10, EDANS/DABCYL FRET peptide cleavage, 3 h; inhibition, % at 7 µM;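 active = inhibition above a per-campaign cutoff equal to the mean of compounds falling between control-based bounds plus 3 SD, cut at about 20% in these data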;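 also: 0% = DMSO wells while the 100% control is not disclosed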
MPTP inh = blocks calcium-induced mitochondrial swelling; isolated mouse mitochondria, Ca2+ swelling absorbance, 30 min; inhibition, % at 10 µM; 360,000 compounds, 1.4% hits; AID 602449;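 active = inhibition of 50% or more, scaled per plate between neutral and stimulator controls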;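 also: 0% = DMSO wells given calcium and 100% = 1 mM EGTA wells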
ADAM17 inh = ADAM17 inhibition, QFRET primary screen; P78536; 370,000 compounds, 0.83% hits; recombinant ADAM17, EDANS/DABCYL FRET peptide cleavage; AID 720648; inhibition, % at 6.95 µM;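 active = inhibition above the mean of compounds lying between control limits plus 3 SD, set per campaign, cut at about 8.5% in these data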;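 also: 0% = DMSO-only wells as the low control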
proKLK7 act conf = proKLK7 activation, confirmation; 3,200 compounds, 68% hits; activation, % at 7 µM; purified proKLK7, EDANS-DABCYL substrate fluorescence; scaled: vehicle 0, mature enzyme 100; shares compounds with proKLK7 act;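 active = activation, as change over the incubation, above the mean of all tested compounds plus 3 SD, cut at about 13% in these data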
EDANS-DABCYL int = counter-screen for kallikrein-7 activators: EDANS-DABCYL optical interference. shares compounds with proKLK7 act. EDANS-DABCYL substrate fluorescence interference, no enzyme, 4 h; solvent 0%, active enzyme control 100%. activation, % at 7 µM. 3,200 compounds, 80% hits. AID 686952;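 active = activation above the all-compound mean plus 3 SD, ignoring values outside control-based bounds, cut at about 4.8% in these data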;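 also: value is the 4 h activation minus the activation read at time zero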
EDANS interf = counter-screen for kallikrein-7 activators: EDANS-DABCYL interference, dose response | shares compounds with proKLK7 act | EDANS-DABCYL peptide fluorescence interference, no enzyme | EC50, µM | 250 compounds, 20% hits;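 active = compounds that raise the fluorescence signal in this interference counterscreen, with EC50 at or below 10 µM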;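 also: intact quenched peptide substrate alone read at 355 nm excitation and 520 nm emission; signal is fluorescence gain from T0 to T4 after four hours at room temperature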
* = called active by the depositor. This is a sample that favours compounds with a hit; in the whole collection about 4.7% have one here.

For N=c1c(C(=O)NCC2CCCO2)cc2c(=O)n3ccccc3nc2n1Cc1ccco1 (centres undefined) the results were rCAG RNA binder 5.5, proKLK7 act 15.1*, ADAM10 inh inactive, MPTP inh -4.3, ADAM17 inh -246.0, proKLK7 act conf 41.1* and EDANS-DABCYL int 37.9*.
For Cc1cc(C)[n+](-c2ccc(F)cc2)c2[nH]c(=O)[nH]c(=O)c12 the results were rCAG RNA binder -2.3, DSG3 Ab inh 112.1, proKLK7 act 38.2*, ADAM10 inh inactive, MPTP inh 2.5, ADAM17 inh inactive, proKLK7 act conf 63.0* and EDANS-DABCYL int 67.7*.
For Cc1ccccc1Cn1cc(CN2[C@H](Cc3ccccc3)COc3cc(Br)ccc3S2(=O)=O)nn1 the results were rCAG RNA binder 9.3, proKLK7 act 0.1, ADAM10 inh 0.0 and ADAM17 inh 0.1.
C=CC[C@@H]1NN2C(=O)[C@@H](C)[C@@H]3c4ccccc4C=NN3[C@@H]2c2ccccc21 was read as rCAG RNA binder 9.8, proKLK7 act 0.0, ADAM10 inh -14.2 and ADAM17 inh -7.7.
For Cc1cc(=O)oc2c3c(cc(OCC(=O)NCC(=O)N[C@H](C(=O)O)C(C)C)c12)OC(C)(C)CC3 the results were rCAG RNA binder 5.2, DSG3 Ab inh 109.4, proKLK7 act 42.6*, ADAM10 inh inactive, MPTP inh -1.5, ADAM17 inh inactive, proKLK7 act conf 61.7* and EDANS-DABCYL int 72.1*.
CC(C)n1cc(/C=C2\NC(=O)N(c3cccc(Cl)c3)C2=O)c2ccccc21 was read as rCAG RNA binder 6.5, DSG3 Ab inh 95.1, proKLK7 act -0.5, ADAM10 inh -5.9, MPTP inh 1.6 and ADAM17 inh -2.8.
Screening CCOc1ccc(C2C3=C(CCCC3=O)Nc3nc(C(F)(F)F)nn32)cc1OC (centres undefined) returned rCAG RNA binder 1.6, DSG3 Ab inh 108.5, proKLK7 act 44.3*, ADAM10 inh -46.7, MPTP inh 0.5, ADAM17 inh -15.8, proKLK7 act conf 52.1* and EDANS-DABCYL int 58.2*.
Screening O=C(Nc1c(-c2ccccc2)nc2ncccn12)c1ccc(F)cc1 returned rCAG RNA binder -0.2, proKLK7 act 14.4*, ADAM10 inh -298.3, ADAM17 inh -85.7, proKLK7 act conf 12.3 and EDANS-DABCYL int 10.6*.
For COc1ccc(C2C3=C(CCCC3=O)Nc3nc(C(F)(F)F)nn32)c(OC)c1OC (centres undefined) the results were rCAG RNA binder -2.0, DSG3 Ab inh 90.7, proKLK7 act 22.9*, ADAM10 inh -17.7, MPTP inh -7.1, ADAM17 inh -8.1, proKLK7 act conf 38.1* and EDANS-DABCYL int 35.7*.
For COc1ccccc1Cc1c(-c2ccc(F)cc2)nc2c(C)cc(Br)cn12 the results were rCAG RNA binder 9.2, proKLK7 act -4.2, ADAM10 inh -3.0, MPTP inh 0.3 and ADAM17 inh 0.1.
`CC(=O)C1=C(O)C(CSCc2ccccc2)N(C)C1=O` (centres undefined) gave rCAG RNA binder 6.0, DSG3 Ab inh 96.6, proKLK7 act -0.4, ADAM10 inh -6.1, MPTP inh -0.1 and ADAM17 inh -4.2.
O=C(NC(=S)Nc1ccccc1)c1ccc(-c2ccccc2)cc1 was read as rCAG RNA binder 5.9, DSG3 Ab inh 107.8, proKLK7 act 0.2, ADAM10 inh -2.7, MPTP inh 1.6 and ADAM17 inh 1.9.
`C[C@@H]1CC=C[C@H]2[C@H]1C(=O)N(Cc1ccccc1)[C@H]2c1ccc(F)c(-c2ccc(N(C)C)cc2)c1` gave rCAG RNA binder 5.6, DSG3 Ab inh 102.7, proKLK7 act -1.9, ADAM10 inh -22.1, MPTP inh 2.2 and ADAM17 inh -5.1.

Assay outcomes deposited in PubChem by several laboratories.
